Source: PubChem BioAssay (NCATS)
Records with an inconclusive call do not appear. Calls of active or inactive are those of the source. Calls come from the whole dose curve; as a rule, active = well fitted curve in the direction sought with a large enough effect; inconclusive = small, poorly fitted or top-dose-only effect, or another doubt; inactive = no such curve, though single readings can be large; an effect the other way counts as inactive or inconclusive.

Legend:
[1] = qHTS of pediatric cancer cell lines to identify multiple opportunities for drug repurposing: Primary screen for DAOY cells (AID 1347090); note: nearly all actives have a fitted effect of over 55% in size; note: potency is the fitted concentration of half-maximal effect
In short: (§1)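 Cell viability, CellTiter-Glo luminescence; 500-1,000 cells/well, 8- or 11-point titration, 48 h compound exposure at 37 degrees C, 5% CO2. Controls: DMSO neutral, bortezomib 2.3 µM final as positive.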

[2] = qHTS of pediatric cancer cell lines to identify multiple opportunities for drug repurposing: Primary screen for SJ-GBM2 cells (AID 1347091); note: potency is the fitted concentration of half-maximal effect
In short: as §1

[3] = qHTS of pediatric cancer cell lines to identify multiple opportunities for drug repurposing: Primary screen for BT-37 cells (AID 1347094); note: potency is the fitted concentration of half-maximal effect
In short: (§2)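 Plated cells (500-1,000 per well, growth media) were allowed to settle for 5 hours, treated with compound dilutions for 48 hours, then lysed with CellTiter-Glo for 15 min at room temperature before luminescence reading.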

[4] = qHTS of pediatric cancer cell lines to identify multiple opportunities for drug repurposing: Primary screen for NB-EBc1 cells (AID 1347095); note: potency is the fitted concentration of half-maximal effect
In short: as §2

[5] = qHTS of pediatric cancer cell lines to identify multiple opportunities for drug repurposing: Primary screen for Saos-2 cells (AID 1347097); note: nearly all actives have a fitted effect of over 40% in size; note: potency is the fitted concentration of half-maximal effect
In short: as §2

[6] = qHTS of pediatric cancer cell lines to identify multiple opportunities for drug repurposing: Primary screen for SK-N-SH cells (AID 1347098); note: nearly all actives have a fitted effect of over 65% in size; note: potency is the fitted concentration of half-maximal effect
In short: (§3)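 Cells (500-1,000/well) rested 5 h, then received compounds for 48 h; metabolically active cells were measured by CellTiter-Glo luminescence. Final concentrations spanned up to 46 µM (MIPE, 11-point) or 0.59 nM-46 µM (NPC, 8-point) in primary screens, 11-point in follow-ups.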

[7] = qHTS of pediatric cancer cell lines to identify multiple opportunities for drug repurposing: Primary screen for NB1643 cells (AID 1347099); note: nearly all actives have a fitted effect of over 50% in size; note: potency is the fitted concentration of half-maximal effect
In short: as §2

[8] = qHTS of pediatric cancer cell lines to identify multiple opportunities for drug repurposing: Primary screen for LAN-5 cells (AID 1347100); note: potency is the fitted concentration of half-maximal effect
In short: as §3

[9] = qHTS of pediatric cancer cell lines to identify multiple opportunities for drug repurposing: Primary screen for BT-12 cells (AID 1347101); note: nearly all actives have a fitted effect of over 25% in size; note: potency is the fitted concentration of half-maximal effect
In short: as §3

[10] = qHTS of pediatric cancer cell lines to identify multiple opportunities for drug repurposing: Primary screen for OHS-50 cells (AID 1347103); note: nearly all actives have a fitted effect of over 40% in size; note: potency is the fitted concentration of half-maximal effect
In short: as §3

[11] = qHTS of pediatric cancer cell lines to identify multiple opportunities for drug repurposing: Primary screen for RD cells (AID 1347104); note: nearly all actives have a fitted effect of over 55% in size; note: potency is the fitted concentration of half-maximal effect
In short: as §2

[12] = qHTS of pediatric cancer cell lines to identify multiple opportunities for drug repurposing: Primary screen for MG 63 (6-TG R) cells (AID 1347105); note: nearly all actives have a fitted effect of over 50% in size; note: potency is the fitted concentration of half-maximal effect
In short: as §2

[13] = qHTS of pediatric cancer cell lines to identify multiple opportunities for drug repurposing: Primary screen for A673 cells (AID 1347092); note: nearly all actives have a fitted effect of over 45% in size; note: potency is the fitted concentration of half-maximal effect
In short: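 Luminescence from CellTiter-Glo, taken after 15 min at room temperature, served as the proxy for metabolically active cells following 48 h treatment. Both potency and efficacy were taken from curves fitted to the titration data.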

[14] = qHTS of pediatric cancer cell lines to identify multiple opportunities for drug repurposing: Confirmatory screen for A673 cells (AID 1347110);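 note: cells exposed to compound for 48 h before the viability read; nearly all actives have a fitted effect of over 65% in size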; note: potency is the fitted concentration of half-maximal effect
In short: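 qHTS titration format: primary MIPE 0.78 nM-46 µM (11 pts), NPC 0.59 nM-46 µM; confirmation 11 pts. 48 h, CTG luminescence.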

[15] = qHTS of pediatric cancer cell lines to identify multiple opportunities for drug repurposing: Primary screen for SK-N-MC cells (AID 1347093); note: potency is the fitted concentration of half-maximal effect
In short: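 Metabolically active cells were quantified by ATP-dependent luminescence (CellTiter-Glo, 15 min at room temperature) following 48 h treatment. Cells had been plated at 500-1,000 per well and settled for 5 h beforehand.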

[16] = qHTS of pediatric cancer cell lines to identify multiple opportunities for drug repurposing: Primary screen for U-2 OS cells (AID 1347096); note: nearly all actives have a fitted effect of over 50% in size
In short: as §3

[17] = qHTS of pediatric cancer cell lines to identify multiple opportunities for drug repurposing: Primary screen for Rh30 cells (AID 1347107); note: series mostly up to about 46 µM; nearly all actives have a fitted effect of over 75% in size
In short: as §3

[18] = qHTS of pediatric cancer cell lines to identify multiple opportunities for drug repurposing: Primary screen for Rh18 cells (AID 1347102); note: nearly all actives have a fitted effect of over 65% in size
In short: as §3

[19] = qHTS of pediatric cancer cell lines to identify multiple opportunities for drug repurposing: Primary screen for Rh41 cells (AID 1347108);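 note: series mostly up to about 46 µM; luminescence drop marks cytotoxic hits; nearly all actives have a fitted effect of over 70% in size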
In short: as §2

[20] = qHTS of pediatric cancer cell lines to identify multiple opportunities for drug repurposing: Primary screen for control Hh wild type fibroblast cells (AID 1347106);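 note: series mostly up to about 46 µM; a drop in luminescence marks cytotoxicity and a rise apparent proliferation; nearly all actives have a fitted effect of over 55% in size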
In short: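 Viability after 48 h compound treatment at 37C, 500-1,000 cells/well, read as ATP luminescence with CellTiter-Glo. Primary screens used 11-point (MIPE, 0.78 nM-46 µM) or 8-point (NPC, 0.59 nM-46 µM) final concentrations; follow-up screens used 11-point dilutions.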

Measured: Potency

O=[N+]([O-])c1ccc(O)c2ncccc12
active: [1] 2.66 µM | [2] 2.66 µM | [3] 15.5 µM | [4] 2.37 µM | [5] 10.6 µM | [6] 3.44 µM | [7] 1.88 µM | [8] 3.76 µM | [9] 5.5 µM | [10] 5.5 µM | [11] 5.31 µM | [12] 6.68 µM

Nc1ccc2cc3ccc(N)cc3nc2c1
active: [1] 26.6 µM | [13] 13.3 µM | [3] 9.78 µM | [4] 4.73 µM | [6] 7.7 µM | [8] 4.22 µM | [9] 7.77 µM | [14] 7.37 µM

CCCC(=O)O[C@]1(C(=O)CC)CC[C@H]2[C@@H]3CCC4=CC(=O)CC[C@]4(C)[C@H]3[C@@H](O)C[C@@]21C
active: [15] 33.5 µM
not listed: [5] | [10] | [13] | [14] | [18] | [19] | [20]
inactive: all other assays above

CCc1cc2cc(OC)c(OC)cc2c(Cc2ccccc2)n1
active: [10] 21.9 µM
not listed: [2] | [4] | [6] | [8] | [15] | [17] | [20]
inactive: all other assays above

C[C@@]12CCC[C@H]1[C@@H]1CC[C@H]3C[C@@H](O)CC[C@]3(C)[C@H]1CC2
not listed: [5] | [9] | [10] | [12] | [13] | [14] | [17]
inactive: all other assays above

CC1CCCCN1CCCOC(=O)c1ccc(OC2CCCCC2)cc1 (configuration not stated)
active: [10] 24.6 µM
not listed: [5] | [6] | [9] | [13] | [14]
inactive: all other assays above

CCCc1ccc(OCC(=O)N2CCN(C(=O)COc3ccc(CCC)cc3OC)CC2)c(OC)c1
not listed: [2] | [4] | [5] | [8] | [14]
inactive: all other assays above

CO[C@@H]1[C@@H](O[C@@H]2O[C@H](C)[C@@H](O[C@H]3C[C@@](C)(O)[C@@H](O)[C@H](C)O3)[C@H](N(C)C)[C@H]2O)[C@@H](CC=O)C[C@@H](C)[C@@H](O[C@@H]2CC[C@H](N(C)C)[C@@H](C)O2)/C=C/C=C/C[C@@H](C)OC(=O)C[C@H]1OC(C)=O
not listed: [6] | [9] | [10] | [13] | [14]
inactive: all other assays above

OCc1c[nH]c2ccccc12
active: [15] 21.7 µM
inactive: [1] | [3] | [18] | [10] | [12] | [20] | [17]
